Results published in PubChem BioAssay AID485360 (National Center for Advancing Translational Sciences (NCATS), 2010).
“And” between values parts separate entries of the source, which are not always exact repeats. Equal entries are not always repeated. In all, about 230,000 compounds went through this assay and about 1,500 (0.65%) were called active. Another 3% or so got no clear call; they are omitted. The sample holds actives, similar compounds and a random draw of the others, so the mix is not that of the screen. The call rests on the fitted dose curve; in most records, active means well fitted inhibition curve with a large enough effect; inconclusive means small, poorly fitted or top-dose-only effect; inactive means no such curve, though single readings can be large or run the other way. More than one record can exist for a structure, and the calls need not agree.

target: Lethal(3)malignant brain tumor-like protein 1 (Homo sapiens) (UniProt Q9Y468); assay: qHTS Assay for the Inhibitors of L3MBTL1; conditions: AlphaScreen L3MBTL1–H3K9me1 peptide binding; series mostly up to 57.1 µM; activity, negative = inhibition: at the top concentration; further: nearly all actives have a fitted effect of over 60% in size
Sequence (Q9Y468 whole entry, looked up): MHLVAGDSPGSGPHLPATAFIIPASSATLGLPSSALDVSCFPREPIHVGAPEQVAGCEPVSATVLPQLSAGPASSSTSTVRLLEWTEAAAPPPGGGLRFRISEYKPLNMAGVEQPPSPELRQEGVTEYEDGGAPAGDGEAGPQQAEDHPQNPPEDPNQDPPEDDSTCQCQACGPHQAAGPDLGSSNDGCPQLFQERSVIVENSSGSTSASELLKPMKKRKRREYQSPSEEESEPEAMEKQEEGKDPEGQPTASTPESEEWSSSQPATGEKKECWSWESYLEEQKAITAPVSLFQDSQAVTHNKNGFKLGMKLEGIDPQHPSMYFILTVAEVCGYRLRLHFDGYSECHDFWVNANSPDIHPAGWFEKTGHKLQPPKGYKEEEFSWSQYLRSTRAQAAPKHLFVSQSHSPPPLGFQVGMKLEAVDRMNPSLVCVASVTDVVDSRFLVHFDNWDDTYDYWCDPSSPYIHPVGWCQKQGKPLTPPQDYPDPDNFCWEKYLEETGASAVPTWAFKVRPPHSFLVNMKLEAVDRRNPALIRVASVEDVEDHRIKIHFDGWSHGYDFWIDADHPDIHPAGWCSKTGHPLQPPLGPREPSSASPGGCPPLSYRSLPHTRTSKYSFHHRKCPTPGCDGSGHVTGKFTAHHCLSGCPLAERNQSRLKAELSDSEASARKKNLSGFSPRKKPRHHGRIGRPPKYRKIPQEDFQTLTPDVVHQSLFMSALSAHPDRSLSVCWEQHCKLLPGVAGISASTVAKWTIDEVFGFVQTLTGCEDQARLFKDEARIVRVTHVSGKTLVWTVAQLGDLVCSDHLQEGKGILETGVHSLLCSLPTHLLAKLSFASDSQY
From the text: The histone code is comprised of many post-translational modifications that occur mainly in histone tail peptides. The identity and location of these marks are read by a variety of histone binding proteins that are emerging as important regulators of cellular differentiation and development and are increasingly being implicated in numerous disease states. Small molecule probes that disrupt the interaction between histone binding proteins and chromatin would enable a systematic chemical biology study of proteins that read the histone code and could potentially reveal new targets for drug discovery. However, no such small molecules are known. This dearth of quality molecular probes can largely be attributed to the novelty of the target class and the lack of screening assays. This proposal details the development of the first high-throughput screening assay for the discovery of inhibitors of methyl-lysine binding proteins and how it can be be used to initiate a full-scale discovery effort for antagonists of histone binding proteins. Specifically, this work focuses on an AlphaScreen(tm)-based HTS assay for Malignant Brain Tumor (MBT) domain-containing proteins, which bind to the lower methylation states of lysine residues present in histone tail peptides.
To each well, 2 uL of L3MBTL1 protein (final 50 nM) and 1 uL biotinylated histone peptide monomethylated at Lys9 [b-AHA-H3(1-15)K9me1] (final 75 nM) was added using a nanoliter dispenser. Formation of a protein-peptide complex proceeded at room temperature for 30 min. A Kalypsys pin-tool was employed to transfer 23 nL of library compound solution in DMSO to each well. Cefsulodin, found in a pilot screen of the LOPAC library to be a weak inhibitor of L3MBTL1 binding, was used as an intraplate control with a 16-point titration in duplicate. Following a 30 min incubation of the protein-peptide complex with compounds at room temperature, a mixture of 40 ug/mL each streptavidin-coated donor and nickel chelate acceptor AlphaScreen beads (final 10 ug/mL) was added in a 1 uL dispense for a final volume of 4 uL. Plates were incubated, protected from the light for 30 min at room temperature. Microplates were then be read on an EnVision multilabel plate reader using the 1,536 plate HTS AlphaScreen aperture (excitation time 80 ms, measurement time 240 ms).
On the % scale 0 is the no-effect control and ±100 the full control effect; potency means the concentration at half of the fitted maximal effect.

Row | SMILES | activity, negative = inhibition | Potency
1 | FC(F)(F)c1nc2ccccc2nc1N/N=C/c1ccc(Cl)cc1 | -3.16% (inactive) | –
2 | Cn1ccc(=Nc2ccc(NC(=O)c3ccc(N=c4ccn(C)c5ccc([N+](=O)[O-])cc45)cc3)cc2)cc1 | – | 25.1 µM (active)
3 | O=C(CSc1nc2ccccc2c(=O)n1-c1ccccc1F)N1CCOCC1 | 2.61% (inactive) | –
4 | CCOc1ccccc1OCC(=O)Nc1ccccc1C(=O)NC1CC1 | -6.53% (inactive) | –
5 | COc1ccccc1Nc1nc(N)nc(CSC(=S)N2CCOCC2)n1 | -0.65% (inactive) | –
6 | Cn1c2ccccc2c(=O)c2c(=O)n(Cc3ccco3)c(COc3ccccc3)nc21 | – | 12.6 µM (active)
7 | Cc1csc(=O)n1CC(=O)Nc1ccc(S(C)(=O)=O)cc1 | -8.83% (inactive) | –
8 | C=CCOc1cccc(C2NC(=O)c3ccccc3O2)c1 (stereo unspecified) | 0.914% (inactive) | –
9 | Oc1ccc(/C=N/Nc2nc(-c3ccccc3F)nc3ccccc23)c(O)c1 | -26.6% (inactive) | –
10 | Cc1cc(C)c2nc(-c3ccco3)cc(C(=O)O)c2c1 | – | 3.16 µM (active)
11 | CCN(C(=O)Cc1nc(N)n[nH]1)C1(C(=O)Nc2ccccc2)CCCCC1 | – | 11.2 µM (active)
12 | O=C(Cc1ccc(S(=O)(=O)N2CCOCC2)s1)N1CCN(c2ccc(C(F)(F)F)cc2[N+](=O)[O-])CC1 | -6.57% (inactive) | –
13 | Cc1ccc2c(c1)C1CN(C)CCC1N2S(=O)(=O)c1cccc(F)c1 (stereo unspecified) | -0.876% (inactive) | –
14 | CC(OC(=O)c1ccc(S(=O)(=O)N2CCOCC2)cc1)c1ccccc1 (stereo unspecified) | 11.6% (inactive) | –
15 | Cc1ccc(NC(=O)C(c2ccccc2)N2CCN(C(=O)c3ccco3)CC2)cc1 (stereo unspecified) | -8.06% (inactive) | –
16 | CC(C)N(C(=O)CSc1nnc(NC2CC2)s1)c1ccccc1 | 2.8% (inactive) | –
17 | Cc1occc1C(=O)Nc1cccc(S(=O)(=O)N2CCOCC2)c1 | -5.85% (inactive) | –
18 | C[C@H](NC(=O)c1nc[nH]c1C(=O)NCC(=O)OC(C)(C)C)c1ccccc1 | 39.2% (inactive) | –
19 | Cc1c(NC(=O)/C=C/C(=O)O)cccc1[N+](=O)[O-] | 4.64% (inactive) | –
20 | CCC(C)N(C(=O)CSc1nnnn1-c1ccccc1OC)C1CCS(=O)(=O)C1 (stereo unspecified) | -0.112% (inactive) | –
21 | CCc1ccc(NC(=O)c2ccc(Cn3cc([N+](=O)[O-])cn3)cc2)cc1 | 7.42% (inactive) | –
22 | COc1ccc2c(CC(=O)NNC(=O)c3ccccc3F)coc2c1 | 1.74% (inactive) | –
23 | CN(C)C(=O)CCc1ccc2c3c([nH]c2c1)[C@]1(C)[C@@H](C(=O)N2CCCCC2)C[C@H](CC(=O)NCCC2=CCCCC2)C(=O)N1CC3 | -2.71% (inactive) | –
24 | CC(=O)N1c2ccc(S(=O)(=O)N3CCCC(C(=O)Nc4ccc(C)cc4C)C3)cc2CC1C (stereo unspecified) | -1.87% (inactive) | –
25 | O=C(CN1CCN(c2ccccc2O)CC1)NC(=O)NCc1ccccc1 | -7.24% (inactive) | –
26 | CCOC(=O)c1ccccc1NS(=O)(=O)c1c(C)nc2sccn2c1=O | 1.45% (inactive) | –

Row | SMILES | activity, negative = inhibition | Potency
27 | CCCCn1c(N)c(N(CC(C)C)C(=O)CN(C)S(=O)(=O)c2ccc(F)cc2)c(=O)[nH]c1=O | 5.09% (inactive) | –
28 | Oc1c(CN2CCCC2)cc(COCc2ccccc2)c2cccnc12 | – | inactive and 28.2 µM (active)
29 | CCOC(=O)c1sc2nc(C)[nH]c(=O)c2c1C | 3.08% (inactive) | –
30 | COc1ccc(S(=O)(=O)N2CCOC23CCN(S(=O)(=O)c2ccc([N+](=O)[O-])cc2)CC3)cc1 | -11% (inactive) | –
31 | COc1ccc(Cc2nnc(NC(=O)Cc3cccs3)s2)cc1 | – | 4.47 µM (active)
32 | COCCNC(=O)Nc1ccc2nc(-c3ccco3)c(-c3ccco3)nc2c1 | – | 2.82 µM (active)
33 | Cc1nc(-c2ccc(F)cc2)c(CC(=O)Nc2cccc(S(=O)(=O)N3CCOCC3)c2)s1 | -4.77% (inactive) | –
34 | Cc1sc2ncnc(N3CCC(C(=O)NNC(=O)c4ccc(F)cc4)CC3)c2c1C | 4.79% (inactive) | –
35 | Cc1ccccc1NC(=O)CSC(=O)c1ccccc1 | -7.88% (inactive) | –
36 | O=C(COC(=O)c1ccc(F)cc1F)Nc1ncccn1 | – | 20 µM (active)
37 | C1=C(N2CCOCC2)/C(=C/c2nc3ccccc3[nH]2)CC1 | – | 25.1 µM (active)
38 | Clc1ccccc1CSc1nnc(-c2ccco2)c(-c2ccco2)n1 | – | 8.91 µM (active)
39 | CCCNC(=O)CCn1cc(-c2ccc(OC)cc2)nc1CCN | -8.13% (inactive) | –
40 | Cc1nnc(SCC(=O)Nc2cccc(N)c2)n1-c1ccccc1 | -2.05% (inactive) | –
41 | Cc1ccc(S(=O)(=O)NC[C@H]2O[C@@H](n3cnc4c(N)ncnc43)[C@H](O)[C@@H]2O)s1 | 2.48% (inactive) | –
42 | O=C(Nc1nnc(SCc2ccccc2)s1)c1ccco1 | -1.74% (inactive) | –
43 | O=C(COC(=O)c1ccco1)Nc1ccc(Cl)cn1 | -4.51% (inactive) | –
44 | Cc1c(OC(C)C(=O)NCC2CCC(C(=O)O)CC2)ccc2c1oc(=O)c1ccccc12 (stereo unspecified) | -4.44% (inactive) | –
45 | O=C1N/C(=C/c2cccn2-c2ccccc2)C(=O)N1c1cccc(Cl)c1 | 6.45% (inactive) | –
46 | Cc1ccnc(SCC(=O)Nc2cccc(S(=O)(=O)N3CCOCC3)c2)n1 | -1.74% (inactive) | –
47 | Cc1nn(Cc2ccccc2)c(C)c1C(=O)N1CCN(CC(=O)Nc2ccccc2Cl)CC1 | 4.62% (inactive) | –
48 | COC(=O)[C@]1(Cc2ccccc2)N[C@H](CN(C)S(=O)(=O)c2ccc(OC(F)(F)F)cc2)[C@@H]2C(=O)N(C)C(=O)[C@@H]21 | -0.744% (inactive) | –
49 | O=C1c2ccccc2C(=O)c2c1cccc2N1CCN(CCO)CC1 | -14.1% (inactive) | –
50 | O=C(CC1N=C2c3ccccc3N=C(SCc3ccccc3Cl)N2C1=O)NCc1ccco1 (stereo unspecified) | -7.4% (inactive) | –
51 | CSC1=N/C(=C\c2ccc3c(c2)OCO3)C(=O)S1 | -5.37% (inactive) | –
